The panel holds about 79,000 compounds, 15% with a hit somewhere; the sample as a whole holds those more often. Unmarked numbers belong to inactive results. Active and inactive are the calls of the source. Cut-off read from the data, not from the text of the source: active = growth inhibition above about 70%; inactive = the rest.

A short description of this experiment: NCI Yeast Anticancer Drug Screen. Data for the bub3 strain (AID 167). Particulars: S. cerevisiae bub3 mutant strain, at 50.0 µM, stronger effect = higher value. As for the experimental part: Growth inhibition of yeast strains with defined genetic alterations is measured as a screen for potential anti-cancer activity. Selected strains with alterations in DNA damage repair or cell cycle control were exposed to compounds and growth inhibition was measured relative to vehicle treated controls. The strain used in this assay is bub3
For `O=C(O)c1ccc2c([N+](=O)[O-])cccc2n1`, the growth inhibition is 1.15%.
Under `COC(=O)c1nc(N)[nH]c(=O)c1-c1ccc(Cl)cc1` stands -12.7%; under `CCOc1nc(SCC)nc2c1cnn2-c1ccccc1`, -1.2%.
Consider `O=C(CC(c1ccccc1)N1CCCCC1)OC(c1ccccc1)c1ccc(Br)cc1` (stereo not given), for which the growth inhibition is 6.4%.
`O=C(O)c1ccc(Cl)cc1C(=O)c1ccc(Cl)cc1`: the growth inhibition was -1.7%.
For the compound `CCOC(=O)NCS(=O)(=O)N1CCOCC1`, the growth inhibition is 3.45%.
As to `C=CCCCCCCCCC(=O)OC1CCCCC1`, the growth inhibition was 15.4%.
Turning to `C=C(C)C#CCN(CCO)C(C)C`, the growth inhibition is -19.4%.
The result for `COc1ccc(N)c(C(=O)CCNC(C)=O)c1` reads -26.6%; that for `O=[n+]1c2c(n([O-])c3cc(Cl)c(Cl)cc31)CCCC2`, 25.9%.
As for `OC1(c2cccc(C(F)(F)F)c2)CCNCC1`, the growth inhibition is -22.6%.
With `COC(=O)C1CCC(=O)N1CN(C(C)=O)c1ccccc1` (stereo not given), the growth inhibition was -5.8%.
For the compound `CCOc1ccc(NC(C)=O)c([N+](=O)[O-])c1`, the growth inhibition was -3.35%.
With `C[N+](C)(CCOc1ccccc1)Cc1ccccc1`, the growth inhibition was 48%.
Consider `Cc1ccc(-c2cc(=O)c3cc(C)c(C)c(C(=O)O)c3o2)cc1`, for which the growth inhibition was 7.1%.
Under `Cc1cccc([B-]23OCC[N+]2(CNC(=O)c2ccccc2O)CCO3)c1` (stereo not given) stands -18.4%; under `CC1=C(C(=O)NNC(=O)c2ccccc2O)CC(C(=O)NNC(=O)c2ccccc2O)=C(C)N1`, 64.2%; under `C#CC(C)OC(=O)Nc1ccccc1` (stereo not given), -7.65%.
On to `COc1ccc(C(c2ccc(N(Cc3ccccc3)Cc3ccccc3)cc2NC(C)=O)c2ccc(N(Cc3ccccc3)Cc3ccccc3)cc2NC(C)=O)cc1OC`, for which the growth inhibition is -6.1%.
Turning to `NC(=O)NCC(N)C(=O)O` (stereo not given), the growth inhibition was 1.55%.
For `COc1ccc(NC(=S)Nc2ccccc2)cc1`, the growth inhibition was -21.8%.
Turning to `[Cl][Ce]([Cl])[Cl]`, the growth inhibition was 24.1%.
Regarding `CN(Cc1ccccc1)c1ccccn1`, the growth inhibition was -12.7%.
In the case of `O=c1c2ccccc2c(=O)n2n1C1CCC2C1`, the growth inhibition is 1.85%.
As to `CCSc1n[nH]c(=O)nc1NN`, the growth inhibition is -19.2%.
Under `c1ccc(-c2cc(CNc3nc4ccccc4s3)on2)cc1` stands -4.55%; under `CN(C)C(=S)/N=c1\ss/c(=N\C(=S)N(C)C)n1C1CCCCC1`, -18.6%; under `O=C(c1ccccc1)C12CCCC(CC1)C2` (stereo not given), -9.6%.
As for `O=C1CCCC/C1=C/c1ccccc1`, the growth inhibition was -11.9%.
Regarding `CC(C)(CCC(C)(C)c1ccccc1)c1ccccc1`, the growth inhibition was -17.9%.
In the case of `O=C(Oc1ccccc1)C(Cc1ccccc1)NC(=O)C(F)(F)F` (stereo not given), the growth inhibition was 5.85%.
On to `C/C(=N\N)c1ccc(-c2ccccc2)cc1`, for which the growth inhibition was -30.7%.
On to `COc1ccc(C(=O)/C=C/c2ccc(OCC(=O)O)cc2)cc1`, for which the growth inhibition was -5.75%.
As to `CC/C(=C\c1ccc(OC)cc1)c1ccc(OC)cc1`, the growth inhibition was 1.75%.
Turning to `O=[N+]([O-])c1ccc(S(=O)(=O)Nc2ccccc2-c2ccccc2)cc1`, the growth inhibition is 98.8% (active).
On to `CC(=O)c1cccc(NC(=O)C(=O)C(C(=O)NN)c2ccccc2)c1` (stereo not given), for which the growth inhibition is 23%.
The result for `COc1cc(C(=O)NOCc2cccc(C(F)(F)F)c2)cc(OC)c1OC` reads 2.5%; that for `COc1cc(CCCCC(=O)O)ccc1OC(=O)c1ccccc1`, -6.3%.
For `CC(=O)NCc1cccc([N+](=O)[O-])c1`, the growth inhibition was 17.7%.
The result for `CCNCc1cc(Nc2cc(C)nc(/N=C(\N)Nc3ccc(Cl)c(Cl)c3)n2)ccc1OC` reads 98.2% (active).

(Values after PubChem BioAssay (NCI).)
